{
  "source": "PubChem BioAssay (NCATS)",
  "molecular_target": "Calcium and integrin-binding protein 1 (Homo sapiens) (UniProt Q99828)",
  "sequence (Q99828 whole entry, looked up)": "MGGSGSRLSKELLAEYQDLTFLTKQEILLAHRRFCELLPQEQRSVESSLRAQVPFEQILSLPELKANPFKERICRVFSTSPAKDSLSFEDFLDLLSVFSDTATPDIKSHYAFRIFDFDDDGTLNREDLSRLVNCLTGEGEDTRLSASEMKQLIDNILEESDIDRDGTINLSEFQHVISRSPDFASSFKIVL",
  "experiment": "Primary qHTS for Identification of Calcium Integrin Binding Protein 1 (CIB1) Competitor (AID 1508620); note: top concentration of the series differs between compounds",
  "conditions": "CIB1-GST / FITC-alphaIIb peptide fluorescence polarization; series mostly up to 114 µM",
  "how_it_was_run": "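Fluorescence polarization competition: GST-tagged CIB1 (1 uM final) preincubated with compound 15 min at room temperature, then FITC-labelled alphaIIb peptide (100 nM final) added. After 15 min at room temperature, polarization read at Ex 480/Em 540.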",
  "note": "Records with an inconclusive call do not appear. Entries that show only a call come without a potency. The source made the active and inactive calls. Calls come from the whole dose curve; as a rule, active = well fitted inhibition curve with a large enough effect; inconclusive = small, poorly fitted or top-dose-only effect; inactive = flat fitted curve, though single readings scatter.",
  "data": [
    {"smiles": "CC(=O)OC1/C(C)=C/C(=O)C(OC(C)=O)C(C)(C)/C=C/C(C)C(=O)C2(OC(C)=O)CC(C)C(OC(=O)c3ccccc3)C12", "note": "(stereo unspecified)", "values": [
      {"measurement": "Potency", "value": "inactive"}
    ]}
  ]
}
